According to PubChem BioAssay (NCATS):
Inconclusive results are not listed. A call without a number means that no potency is given here. The source made the active and inactive calls. Unless noted, calls come from the whole dose curve. Square brackets hold non-standard residues; d marks the D form. Peptide text beside a SMILES is read from it. dPhe(4-Cl) = N[C@H](Cc1ccc(Cl)cc1)C(=O)O; d2Nal = N[C@H](Cc1ccc2ccccc2c1)C(=O)O; dCit = NC(=O)NCCC[C@@H](N)C(=O)O; d3Pal = N[C@H](Cc1cccnc1)C(=O)O

What was measured:
[1] = Primary qHTS for Huh7 cytotoxicity: counterscreen for inhibitors of MERS-S pseudotyped particle cell entry (AID 1479147); settings: outcome: dose series up to 57.1 µM unless noted
[2] = Primary qHTS for inhibitors of MERS-S pseudo-typed particle cell entry (AID 1479149); settings: outcome: dose series up to 57.1 µM unless noted; note: nearly all actives have a fitted effect of over 60% in size; note: potency is the fitted concentration of half-maximal effect
[3] = Primary qHTS for Vero E6 cytotoxicity: counterscreen for inhibitors of SARS-S pseudo-typed particle cell entry (AID 1479150); settings: outcome: dose series up to 57.1 µM unless noted; note: potency is the fitted concentration of half-maximal effect
[4] = Cytotoxicity counterscreen for inhibitors of SARS-CoV-2 cell entry (AID 1645845); settings: outcome: dose series up to 57.1 µM unless noted; note: nearly all actives have a fitted effect of over 50% in size
Outline: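 48 h compound treatment (after 1 h preincubation), HEK293-ACE2 cells, 37 C/5% CO2; ATP luminescence endpoint; normalized to cell wells and media blanks.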

[5] = Primary qHTS to identify inhibitors of SARS-CoV-2 cell entry (AID 1645846); settings: SARS-CoV-2 pseudovirus cell entry assay, luminescence; activity change, negative = inhibition: at 57.1 µM (top of the series) unless noted; note: nearly all actives have a fitted effect of over 45% in size; note: potency is the fitted concentration of half-maximal effect
Outline: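 Luminescence readout (Bright-Glo luciferase) 48 h after pseudoparticle addition. HEK293-ACE2 cells, 1500/well; compound pre-incubation 1 h; Normalized to spike PP and bald PP.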

[6] = target: Glutathione peroxidase 1 (Homo sapiens) (UniProt P07203); experiment: Primary qHTS Assay for Inhibitors of Recombinant Selenoprotein Glutathione Peroxidase 1 (GPX1) (AID 1845191; active = well fitted curve in the direction sought with a large enough effect; an effect the other way counts as inactive or inconclusive; note: nearly all actives have a fitted effect of over 65% in size)
Sequence of Glutathione peroxidase 1 (Homo sapiens) (P07203 whole entry, looked up): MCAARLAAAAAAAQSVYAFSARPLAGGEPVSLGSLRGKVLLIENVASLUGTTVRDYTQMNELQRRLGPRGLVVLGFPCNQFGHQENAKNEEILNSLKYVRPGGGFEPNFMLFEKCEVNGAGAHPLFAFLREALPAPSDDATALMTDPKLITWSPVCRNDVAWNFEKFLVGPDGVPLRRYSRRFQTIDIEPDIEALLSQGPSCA
Outline: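 10 nM GPX1 + cpd, 30 min RT; start w/ 1 mM GSH, 0.5 mM cumene hydroperoxide, 0.5 mM NADPH, 100 nM GR, 0.01% BSA; buffer 50 mM Tris-HCl pH 7.5, 2 mM EDTA, 150 mM NaCl; Fl 340/450, 0 & 15 min.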

[7] = target: Phospholipid hydroperoxide glutathione peroxidase GPX4 (Homo sapiens) (UniProt P36969); experiment: Primary qHTS Assay for Inhibitors of Recombinant Selenoprotein Glutathione Peroxidase 4 (GPX4) (AID 1845192; active = well fitted curve in the direction sought with a large enough effect; an effect the other way counts as inactive or inconclusive; note: nearly all actives have a fitted effect of over 65% in size)
Sequence of Phospholipid hydroperoxide glutathione peroxidase GPX4 (Homo sapiens) (P36969 whole entry, looked up): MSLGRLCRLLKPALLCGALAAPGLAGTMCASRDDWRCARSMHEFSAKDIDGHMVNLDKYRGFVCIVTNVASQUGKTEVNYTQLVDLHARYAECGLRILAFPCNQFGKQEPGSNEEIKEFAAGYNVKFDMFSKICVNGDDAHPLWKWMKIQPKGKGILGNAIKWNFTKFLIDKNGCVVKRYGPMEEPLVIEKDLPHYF
Outline: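 NADPH consumption, followed by fluorescence at 340/450 nm between 0 and 15 min, reports GPX4 activity via coupled glutathione reductase (100 nM). Enzyme 200 nM was pre-exposed to compound 30 min; 0.5 mM cumene hydroperoxide and 1 mM GSH served as substrates.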

[8] = VSVG counterscreen qHTS to identify inhibitors of SARS-CoV-2 cell entry (AID 1645847); note: potency is the fitted concentration of half-maximal effect; nearly all actives have a fitted effect of over 65% in size
Outline: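 HEK293-ACE2 cells (Expi293F stably expressing human ACE2) were pretreated with compound for 1 h at 37 °C, then infected with MLV-based VSV-G pseudotyped particles for 48 h. Luciferase luminescence was normalized to VSV-G PP and bald PP wells.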

[9] = Confirmatory qHTS for VERO E6 Cytotoxicity Assay: Counterscreen for SARS-CoV-2 CPE Assay (AID 1508605); note: nearly all actives have a fitted effect of over 60% in size
[10] = Confirmatory qHTS for activators (rescue) of SARS-CoV-2 Cytopathic Effect (CPE) (AID 1508606); note: potency is the fitted concentration of half-maximal effect; nearly all actives have a fitted effect of over 70% in size
[11] = target: Cytochrome P450 2C9 (Homo sapiens) (UniProt P11712); experiment: qHTS Assay for Inhibitors and Substrates of Cytochrome P450 2C9 (AID 883; active = well fitted curve in the direction sought with a large enough effect; an effect the other way counts as inactive or inconclusive; note: nearly all actives have a fitted effect of over 60% in size)
Sequence of Cytochrome P450 2C9 (Homo sapiens) (P11712 whole entry, looked up): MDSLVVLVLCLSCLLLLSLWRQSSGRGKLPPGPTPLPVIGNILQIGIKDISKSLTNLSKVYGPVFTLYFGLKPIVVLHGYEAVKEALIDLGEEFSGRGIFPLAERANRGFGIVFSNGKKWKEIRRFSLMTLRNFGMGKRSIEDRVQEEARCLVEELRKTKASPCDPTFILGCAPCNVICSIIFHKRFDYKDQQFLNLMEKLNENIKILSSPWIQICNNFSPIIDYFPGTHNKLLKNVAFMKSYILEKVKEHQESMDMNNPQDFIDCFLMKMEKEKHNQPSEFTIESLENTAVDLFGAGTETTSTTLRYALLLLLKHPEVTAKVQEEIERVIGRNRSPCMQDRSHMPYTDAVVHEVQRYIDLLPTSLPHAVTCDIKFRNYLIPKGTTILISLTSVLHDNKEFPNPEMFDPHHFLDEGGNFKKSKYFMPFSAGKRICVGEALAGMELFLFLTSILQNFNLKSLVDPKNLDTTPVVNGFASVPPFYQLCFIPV
Outline: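 Turnover of Luciferin-H (100uM, KM) by 10nM human CYP2C9 was measured over 60 min at 37C with NADPH regeneration; inhibitors and some substrates reduce luminescence. Data normalized to sulphaphenazole 57uM.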

[12] = target: Cytochrome P450 2C19 (Homo sapiens) (UniProt P33261); experiment: qHTS Assay for Inhibitors and Substrates of Cytochrome P450 2C19 (AID 899; active = well fitted curve in the direction sought with a large enough effect; an effect the other way counts as inactive or inconclusive; note: nearly all actives have a fitted effect of over 60% in size)
Sequence of Cytochrome P450 2C19 (Homo sapiens) (P33261 whole entry, looked up): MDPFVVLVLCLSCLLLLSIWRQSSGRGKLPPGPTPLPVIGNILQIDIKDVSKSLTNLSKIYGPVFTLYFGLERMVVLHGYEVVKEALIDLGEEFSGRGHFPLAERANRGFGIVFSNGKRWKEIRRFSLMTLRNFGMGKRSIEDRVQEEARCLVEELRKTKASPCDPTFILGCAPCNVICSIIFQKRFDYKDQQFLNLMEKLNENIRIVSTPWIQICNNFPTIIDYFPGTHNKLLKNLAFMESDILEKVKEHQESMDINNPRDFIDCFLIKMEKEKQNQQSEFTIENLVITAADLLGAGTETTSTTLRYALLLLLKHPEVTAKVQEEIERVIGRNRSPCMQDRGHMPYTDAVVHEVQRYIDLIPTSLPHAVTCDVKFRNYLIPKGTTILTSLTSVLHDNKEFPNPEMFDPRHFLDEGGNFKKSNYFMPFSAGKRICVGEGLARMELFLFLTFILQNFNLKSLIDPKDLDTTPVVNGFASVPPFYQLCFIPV
Outline: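 Reactions contain 5nM enzyme, 10uM Luciferin-H EGE (KM) and 50mM KPO4; compound preincubates 10 min at 37C, NADPH regeneration starts turnover for 60 min. Luminescence after detection reagent gives activity.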

[13] = S16 Schwann cell PMP22 intronic element firefly luciferase assay (AID 624032; active = well fitted curve in the direction sought with a large enough effect; an effect the other way counts as inactive or inconclusive; note: potency is the fitted concentration of half-maximal effect; nearly all actives have a fitted effect of over 30% in size)
Outline: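 Luciferase reporter of PMP22 intronic-element expression in stably transfected S16 rat Schwann cells, read by ONE-Glo luminescence after 24 h compound exposure at 37 C. Activity scaled between DMSO (0%) and positive-control PTC124; concentration-effect curves quality-classified.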

[14] = S16 Schwann cell PMP22 intronic element beta-lactamase assay (AID 624044); settings: S16 rat Schwann cells, PMP22 element beta-lactamase FRET, 24 h; ratio activity, negative = inhibition: at 38.3 µM (top of the series) unless noted; note: potency is the fitted concentration of half-maximal effect; nearly all actives have a fitted effect of over 15% in size
Outline: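 Rat S16 Schwann cells with beta-Lac driven by a PMP22 intronic element, compound-treated 24 h at 37 °C. LiveBLAzer FRET B/G read: 460 nm normalized to potassium clavulanate vs DMSO; 535 nm FRET as viability; concentration-effect curves classified.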

[15] = qHTS Assay for Identifying Gametocytocidal Compounds (AID 743244; active = well fitted curve in the direction sought with a large enough effect; an effect the other way counts as inactive or inconclusive; note: potency is the fitted concentration of half-maximal effect); settings: P. falciparum 3D7 stage III-V gametocytes, alamarBlue, 72 h
Outline: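 In this qHTS viability screen, late-stage 3D7 gametocytes are incubated with compound for 72 h, then with alamarBlue for 24 h; reduced resorufin fluorescence marks killing.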

[16] = target: Alpha-galactosidase (Coffea arabica) (UniProt Q42656); experiment: Counterscreen for Glucocerebrosidase Inhibitors: qHTS Assay for Coffee Bean alpha-Galactosidase at pH 4.5 (AID 957; active = well fitted curve in the direction sought with a large enough effect; an effect the other way counts as inactive or inconclusive)
Sequence of Alpha-galactosidase (Coffea arabica) (Q42656 whole entry, looked up): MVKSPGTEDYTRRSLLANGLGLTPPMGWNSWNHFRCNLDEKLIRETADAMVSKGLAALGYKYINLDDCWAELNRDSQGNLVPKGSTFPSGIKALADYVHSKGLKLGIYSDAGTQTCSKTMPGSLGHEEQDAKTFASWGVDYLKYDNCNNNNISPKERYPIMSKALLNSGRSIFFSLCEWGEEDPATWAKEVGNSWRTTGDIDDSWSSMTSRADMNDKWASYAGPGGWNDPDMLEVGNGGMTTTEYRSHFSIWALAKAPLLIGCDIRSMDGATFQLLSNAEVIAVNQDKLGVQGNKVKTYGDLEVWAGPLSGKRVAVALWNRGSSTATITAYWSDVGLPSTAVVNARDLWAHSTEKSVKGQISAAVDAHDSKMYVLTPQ
Outline: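 AC50 values derive from Hill-equation modeling of concentration-response data, normalized to no-enzyme and full-activity controls. The pH 4.5 citrate assay used 2 nM coffee bean enzyme and 80 uM fluorogenic substrate for 20 min.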

[17] = target: Alpha-galactosidase (Coffea arabica) (UniProt Q42656); experiment: Counterscreen for Glucocerebrosidase Inhibitors: qHTS Assay for Coffee Bean alpha-Galactosidase at pH 5.9 (AID 998; active = well fitted curve in the direction sought with a large enough effect; an effect the other way counts as inactive or inconclusive)
Outline: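 Compounds were titrated from 0.7 nM to 77 uM against green coffee bean alpha-galactosidase (2 nM) using 80 uM fluorogenic 4-methylumbelliferyl substrate. After 20 min at room temperature, reactions were stopped at pH 10 and read by fluorescence.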

[18] = Validation screen for inhibitors of Lassa infection (AID 463096)

Structure (SMILES): CCC(=O)O[C@H]1CC[C@H]2[C@@H]3CC[C@H]4CC(=O)[C@H](C)C[C@]4(C)[C@H]3CC[C@]12C
- Potency [1]: inactive
- Potency [2]: inactive
- Potency [3]: inactive
- Potency [4]: inactive
- activity change, negative = inhibition [5]: -28.3%
- Potency [6]: inactive
- Potency [7]: inactive

Structure (SMILES): COc1ccc(-c2noc(CC(=O)O)c2-c2ccc(OC)cc2)cc1
- Potency [1]: inactive
- Potency [2]: inactive
- Potency [3]: inactive
- Potency [4]: inactive
- activity change, negative = inhibition [5]: -24.5%

Structure (SMILES): CC(=O)N[C@H](Cc1ccc2ccccc2c1)C(=O)N[C@H](Cc1ccc(Cl)cc1)C(=O)N[C@H](Cc1cccnc1)C(=O)N[C@@H](CO)C(=O)N[C@@H](Cc1ccc(O)cc1)C(=O)N[C@H](CCCNC(N)=O)C(=O)N[C@@H](CC(C)C)C(=O)N[C@@H](CCCN=C(N)N)C(=O)N1CCC[C@H]1C(=O)N[C@H](C)C(N)=O (Ac-[d2Nal][dPhe(4-Cl)][d3Pal]SY[dCit]LRP[dA]-NH2)
- Potency [1]: inactive
- Potency [2]: inactive
- Potency [3]: inactive
- Potency [4]: inactive
- activity change, negative = inhibition [5]: -10.8% [at 27.1 µM]

Structure (SMILES): CCN(CC)CCS(=O)(=O)[C@@H]1CCN2C(=O)c3coc(n3)CC(=O)C[C@H](O)/C=C(C)/C=C/CNC(=O)/C=C/[C@@H](C)[C@@H](C(C)C)OC(=O)[C@@H]12
- Potency [1]: inactive
- Potency [2]: inactive
- Potency [3]: inactive
- Potency [4]: inactive
- activity change, negative = inhibition [5]: -29%

Structure (SMILES): NC(=O)[C@@H]1C[C@]2(NC(=O)NC2=O)c2cc(F)ccc2O1
- Potency [1]: inactive
- Potency [2]: inactive
- Potency [3]: inactive
- Potency [4]: inactive
- activity change, negative = inhibition [5]: -14.3%

Structure (SMILES): OCC=Cc1ccccc1
- Potency [1]: inactive
- Potency [2]: inactive
- Potency [3]: inactive
- Potency [4]: inactive
- activity change, negative = inhibition [5]: -22.7%

Structure (SMILES): CCC(=O)O[C@@H]1[C@@H](C)O[C@@H](O[C@H]2[C@H](N(C)C)[C@@H](O)[C@H](O[C@H]3[C@@H](CC=O)C[C@@H](C)[C@@H](OC(C)=O)/C=C/C=C/C[C@@H](C)OC(=O)C[C@@H](OC(=O)CC)[C@@H]3OC)O[C@@H]2C)C[C@]1(C)OC(C)=O
- Potency [1]: inactive
- Potency [2]: inactive
- Potency [3]: inactive
- Potency [4]: inactive
- activity change, negative = inhibition [5]: -16.2%

Structure (SMILES): CC(C)(C)CC(C)(C)c1cc(Cc2cc(C(C)(C)CC(C)(C)C)cc(-n3nc4ccccc4n3)c2O)c(O)c(-n2nc3ccccc3n2)c1
- activity change, negative = cytotoxicity [1]: 1.83% [at 5.34 µM] (inactive)
- outcome [2]: inactive [at 5.34 µM]
- activity change, negative = cytotoxicity [3]: -1.1% [at 5.34 µM] (inactive)
- outcome [4]: inactive [at 5.25 µM]
- activity change, negative = inhibition [5]: -28.1% [at 5.25 µM]

Structure (SMILES): Cc1c(N)nc(C(CC(N)=O)NCC(N)C(N)=O)nc1C(=O)NC(C(=O)NC(C)C(O)C(C)C(=O)NC(C(=O)NCCc1nc(-c2nc(C(=O)NCCCN[C@@H](C)c3ccccc3)cs2)cs1)C(C)O)C(O[C@@H]1O[C@@H](CO)[C@@H](O)[C@H](O)[C@@H]1O[C@H]1O[C@H](CO)[C@@H](O)[C@H](OC(N)=O)[C@@H]1O)c1cnc[nH]1 (some centres undefined)
- Potency [1]: inactive
- Potency [2]: inactive
- Potency [3]: inactive
- Potency [8]: 27.1 nM (active)

Structure (SMILES): N=C(N)c1ccc(OCCCOc2ccc(C(=N)N)cc2Br)c(Br)c1
- Potency [1]: inactive
- Potency [3]: inactive

Structure (SMILES): O=c1ccc2ccc(OCCCCN3CCN(c4cccc5sccc45)CC3)cc2[nH]1
- Potency [1]: inactive
- Potency [3]: inactive
- Potency [9]: inactive

Structure (SMILES): CN(C)CCC=C1c2ccccc2C(C)(C)c2ccccc21
- Potency [1]: inactive
- Potency [3]: inactive
- Potency [9]: inactive
- Potency [10]: 10 µM (active)
- Potency [4]: inactive

Structure (SMILES): C[C@H]1CC[C@@H]2[C@@H](C)[C@H]3[C@H](C[C@H]4[C@@H]5CC=C6C[C@@H](O[C@@H]7O[C@H](CO)[C@H](O)[C@H](O[C@@H]8O[C@H](CO)[C@@H](O)[C@H](O)[C@H]8O)[C@H]7O[C@@H]7O[C@@H](C)[C@H](O)[C@@H](O)[C@H]7O)CC[C@]6(C)[C@H]5CC[C@]34C)N2C1
- Potency [1]: inactive
- Potency [2]: inactive
- Potency [5]: 20 µM (active)

Structure (SMILES): CN1CCc2c(c3ccccc3n2Cc2ccccc2)C1
- Potency [1]: inactive
- Potency [3]: inactive

Structure (SMILES): Cc1nn(C)c2c1C(c1ccccc1F)=NCC(=O)N2C
- Potency [1]: inactive
- Potency [2]: 22.4 µM (active)
- Potency [3]: inactive
- Potency [4]: inactive
- Potency [6]: inactive
- Potency [7]: inactive

Structure (SMILES): Cc1c(O)c(=O)ccn1C
- activity change, negative = inhibition [11]: 39.1% [at 11.4 µM] (inactive)
- activity, negative = inhibition [12]: 86.4% [at 11.4 µM] (inactive)
- Potency [1]: inactive
- Potency [2]: inactive
- Potency [3]: inactive
- Potency [4]: inactive
- activity change, negative = inhibition [5]: -14.9% [at 114 µM]

Structure (SMILES): C/C(=C(/CCO)SSCC1CCCO1)N(C=O)Cc1cnc(C)nc1N (centres undefined)
- Potency [1]: inactive
- Potency [2]: inactive
- Potency [3]: inactive
- activity change, negative = inhibition [5]: -21.7%

Structure (SMILES): CCOC(=O)c1c[nH]c2cc(OCC(C)C)c(OCC(C)C)cc2c1=O
- Potency [1]: inactive
- Potency [2]: inactive
- activity change, negative = inhibition [5]: -18.7%

Structure (SMILES): O=NCc1ccc([N+](=O)[O-])o1
- Potency [1]: inactive
- Potency [3]: inactive

Structure (SMILES): CC(C)n1c(/C=C/[C@H](O)C[C@H](O)CC(=O)O)c(-c2ccc(F)cc2)c2ccccc21
- Potency [13]: 11.4 µM (active)
- Potency [14]: 14.1 µM (active)
- Potency [1]: inactive
- Potency [2]: inactive
- Potency [3]: 8.91 µM (active)
- Potency [4]: inactive
- Potency [5]: inactive

Structure (SMILES): CCCC(CCC)C(=O)OC1C[C@H]2CC[C@@H](C1)[N+]2(C)C (some centres undefined)
- Potency [15]: 10 µM (active)
- Potency [1]: inactive
- Potency [2]: inactive
- Potency [3]: inactive
- Potency [4]: inactive

Structure (SMILES): CN1CCC2=C(C1)C(c1ccccc1)c1ccccc12 (centres undefined)
- Potency [1]: inactive
- Potency [2]: inactive
- Potency [3]: inactive
- Potency [4]: inactive
- Potency [6]: inactive
- Potency [7]: inactive

Structure (SMILES): C#C[C@]1(O)CC[C@H]2[C@@H]3CCC4=CC(=O)CC[C@@H]4[C@H]3C(=C)C[C@@]21CC
- Potency [15]: 7.43 µM (active)
- Potency [1]: inactive
- Potency [2]: inactive
- Potency [3]: inactive
- Potency [4]: inactive

Structure (SMILES): C=C[C@]1(C)C[C@@H](OC(=O)CSC2C[C@H]3CC[C@@H](C2)N3C)C2(C)[C@H](C)CCC3(CCC(=O)[C@H]32)[C@@H](C)[C@@H]1O (some centres undefined)
- Potency [1]: inactive
- Potency [3]: inactive

Structure (SMILES): CC[N+](C)(C)Cc1ccccc1Br
- outcome [16]: inactive
- outcome [17]: inactive
- Potency [18]: inactive
- Potency [1]: inactive
- Potency [2]: inactive
- Potency [4]: inactive
